# Assay outcomes from PubChem.
# HIV RNase H inh-1 = blocks HIV-1 RNase H cleavage of RNA/DNA duplex; inhibition, % at 10 µM; 65,000 tested, 1.9% active; P04585; RT-RNase H RNA/DNA duplex cleavage, fluorescence; in the data active = inhibition above about 50%
# RmlCD inh mix = mixture blocks RmlC and RmlD coupled enzyme activity | RmlC/RmlD coupled enzyme inhibition, 384-well mixture HTS | inhibition, % at 5.5 µM | 110,000 tested, 0.39% active | AID 1532; in the data active = inhibition above about 30%, passing the limit was not always enough; inconclusive = no clear call, values can overlap the other calls
# HIV RNase H inh-2 = confirmation of HIV-1 reverse transcriptase RNase H inhibitors; Recombinant RT RNase H, fluorescent RNA/DNA duplex cleavage; 1,000 tested, 39% active; inhibition, % at 10 µM; AID 651; shares compounds with HIV RNase H inh-1; in the data active = inhibition above about 48%; inconclusive = no clear call, values can overlap the other calls
# * hit, by the source's call; ? = inconclusive; . = no result shown. The full list was thinned out, with hits kept by preference.
SMILES,HIV RNase H inh-1,RmlCD inh mix,HIV RNase H inh-2
CCSc1nnc(NC(=O)C2Cc3ccccc3CN2C(=O)c2ccco2)s1 (stereo unspecified),53*,-5,?
CCCOc1c(OC)cccc1C1CC(=O)Nc2cc(OC)c(OC)c(OC)c21 (stereo unspecified),66*,-16,35
CCCC(=O)Nc1sc2c(c1C#N)CCCC2,6,-4,.
Cc1ccc(CSc2nc3c(c(=O)[nH]2)C(c2ccncc2)C2=C(CCCC2=O)N3)cc1 (stereo unspecified),59*,49,40
CCCc1cc(C(=O)Nc2sc3c(c2C#N)CCC3)no1,61*,.,70*
CC(C)Oc1cc2oc(=O)c3c(c2cc1Cl)CCC3,-9,-6,.
C1=C(c2ccc(-c3ccccc3)cc2)Nc2ncnn2C1c1ccco1 (stereo unspecified),90*,12,52*
Cc1oc(C)c2c(=O)ccc3c(c12)OC(N)=C(C#N)C3c1ccccc1 (stereo unspecified),-5,-9,.
C=C1CCN(CC(=O)OC)S(=O)(=O)c2ccccc21,.,-240,.
O=C(C1=C[C@H](c2csc3ccccc23)C[C@H](OCc2ccc(CO)cc2)O1)N1CCN(Cc2ccc3c(c2)OCO3)CC1,.,6,.
Cc1ccc(-n2nc(C)c3c2NC(=O)CSC3c2ccc3c(c2)OCO3)cc1 (stereo unspecified),60*,-6,64*
CC1=CC(c2ccc(Cl)cc2)n2nc(NS(=O)(=O)c3ccc(C)cc3)nc2N1 (stereo unspecified),.,22,.
CCOC(=O)c1cc(OC(=O)c2ccccc2)n(-c2ccccc2)n1,.,-32,.
Clc1ccc(-c2ccc(-c3nn4c(-c5ccco5)nnc4s3)o2)cc1,99*,-9,?
COc1ccc(CNC(=O)C(C)Cc2ccccc2)cc1O (stereo unspecified),.,10,.
CN(C(=S)NC(=O)CCCOc1ccc(Cl)cc1Cl)c1ccccc1,.,8,.
O=C(CSc1nc2cc(S(=O)(=O)N3CCOCC3)ccc2o1)NC1CCCc2ccccc21 (stereo unspecified),85*,0,?
CCc1c(C)sc(NC(=O)c2cc(C)no2)c1C#N,60*,-6,12
Cc1cccn2c(=O)c3cc(C(=O)NCc4ccccc4)c(=N)n(CCCN4CCOCC4)c3nc12,-29,.,.
COc1ccc(C2N=C(N)N=C(N)N2c2ccccc2OC)cc1OC (stereo unspecified),.,5,.
COc1ccc(CCNC(=O)c2ccc3nc(-c4ccco4)c(-c4ccco4)nc3c2)cc1OC,93*,.,0
CC1(C)CC(=O)C(C(c2ccco2)C2C(=O)CC(C)(C)CC2=O)C(=O)C1,69*,-16,32
COc1ccc(S(=O)(=O)N(CCc2ccccc2)CC(=O)NC(C)C)cc1,.,-15,.
NC(=O)C1=C[C@@H](c2ccc(C(F)(F)F)cc2)C[C@@H](OCCCCO)O1,.,10,.
O=C(Cc1nn[nH]n1)NCc1ccccc1Cl,-2,7,.
SMILES,HIV RNase H inh-1,RmlCD inh mix,HIV RNase H inh-2
N#CC(c1cccc(Cl)c1)c1ncc(C(F)(F)F)cc1Cl (stereo unspecified),.,21,.
O=C(COc1ccc(Cl)cc1)Nc1nc(-c2ccc(S(=O)(=O)N3CCOCC3)cc2)cs1,.,-6,.
COCCn1c(SCC(=O)Nc2ccc(NC(=O)c3ccco3)c(OC)c2)nc2ccccc2c1=O,.,-12,.
O=C1NCCCC2c3cc(O)c4ccccc4c3OC12N1CCCCC1 (stereo unspecified),52*,8,15
CCOC(=O)c1sc(NC(=O)CSc2n[nH]c(-c3ccc(Cl)cc3Cl)n2)c(C#N)c1C,.,-8,.
C#CCOCCOCCOCCNc1nc(N2CCN(C(=O)[C@H](CCC(=O)O)n3cc(C(N)CO)nn3)CC2)nc(N2CCN(C(=O)[C@H](CCC(=O)O)n3cc(C(N)CC(C)C)nn3)CC2)n1 (stereo partly specified),.,17,.
N#Cc1c(N)sc(=S)c2c1CCCCC2,58*,-10,9
C=CCN1C(=O)CSc2ccc(C(=O)NCCC3=CCCCC3)cc21,.,-14,.
CCc1ccc(N(CC(=O)Nc2nc3ccc(C)cc3s2)S(=O)(=O)c2c(C)noc2C)cc1,.,6,.
COc1ccc(-c2cc(C(=O)O)c3c(C)nn(-c4ccccn4)c3n2)cc1,.,28,.
COc1ccc(-c2nc(C#N)c(N3CCOCC3)o2)cc1OC,-20,26,.
CCO[C@@H]1OC(C(=O)NC2CC2)=C[C@H](c2coc3ccccc3c2=O)[C@H]1CCCO,.,-13,.
CCOc1ccccc1N1CCN(S(=O)(=O)CC)CC1,53*,-13,0
COc1ccccc1C(=O)NCCCN1CCCC1=O,-10,-11,.
CCOC(=O)c1c(NC(=O)CSc2n[nH]c(N)n2)sc(CC)c1C,-67,-65,.
O=C(c1cccn2c(=O)c3ccccc3nc12)N1CCN(Cc2ccc3c(c2)OCO3)CC1,-16,3,.
O=C([C@H](Cc1ccc(O)cc1)n1cc(CCO)nn1)N1CCNCC1,.,-9,.
N#CC1=C2SCN(c3ccccc3)CN2C(=O)CC1c1c(Cl)cccc1Cl (stereo unspecified),38,-10,.
Cc1cc(C)c(S(C)(=O)=O)c(Sc2ccc(Cl)cc2)n1,.,-5,.
O=C1c2cccc3c(Cl)ccc(c23)C(=O)N1O,-12,9,.
CCOc1ccc(N(CC(=O)NCC2CCCO2)S(=O)(=O)c2ccc(SC)cc2)cc1 (stereo unspecified),.,0,.
CCc1ccc(C2C(C#N)=C(N)SC(N)=C2C#N)cc1,70*,1,18
CSc1ccc(C2C(C#N)=C(N)Oc3c2ccc(=O)c2c(C)oc(C)c32)cc1 (stereo unspecified),61*,3,67*
COC(=O)[C@@H]1C[C@@H]2CC[C@@H](O)C[C@@H]2N1Cc1ccc(N2CCN(C)CC2)cc1,.,-10,.
CCN(CC)S(=O)(=O)c1cc(C(=O)n2cccn2)c(Cl)cc1Cl,-1,-7,.
SMILES,HIV RNase H inh-1,RmlCD inh mix,HIV RNase H inh-2
C=CCSc1nc2c(c(=O)[nH]c(=O)n2C)n1C(C)C,76*,-7,59*
C#CCNC(=O)C1=C[C@H](c2ccc(Br)cc2)[C@@H](CCCO)[C@H](OCC)O1,.,-11,.
Cc1nc2ccccc2cc1C(=O)O,.,10,.
CC(C)c1cn(C2OC(COC(=O)c3ccccc3)C(OC(=O)c3ccccc3)C2OC(=O)c2ccccc2)c(=O)[nH]c1=O (stereo unspecified),.,8,.
COc1ccc(S(=O)(=O)N2CCN(Cc3ccccc3)CC2)cc1,-4,6,.
CCn1c2ccccc2c2nc3cc(S(=O)(=O)N4CCOCC4)ccc3nc21,98*,.,52*
Cc1cc(=O)n2c(ccc3ccccc32)c1C#N,-19,8,.
Cc1cc(NC(=O)c2cc3n(n2)C(C(F)(F)F)CC(c2ccco2)N3)n(-c2ccccc2)n1 (stereo unspecified),62*,6,44
C=C1CCN([C@@H](CC(C)C)C(=O)Nc2nc3ccc(Cl)cc3s2)S(=O)(=O)c2ccccc21,.,-11,.
O=C(Nc1ccc2nc(-c3ccc(Br)o3)[nH]c2c1)c1cccs1,71*,0,2
CCc1c(C)sc(NC(=O)CC#N)c1C#N,38,-169,.
CN1CCN(C2=C(Cl)C(=O)N(c3cccc(Cl)c3)C2=O)CC1,70*,1,17
Cc1cccc(-c2csc(NC(=O)c3cnccn3)c2C(=O)OC(C)C)c1,.,5,.
COc1ccc(S(=O)(=O)Nc2cc(C(C)C)c(O)cc2C)cc1,-6,-18,.
COc1ccc(CC2NCCC3=CC(=O)CCC32)cc1O (stereo unspecified),.,-13,.
CC(=O)c1cccc(NC(=O)c2cc(-c3ccc(C)cc3)on2)c1,52*,-14,57*
COc1ccccc1N=c1oc2c(OC)cccc2cc1C(=O)NCc1ccco1,70*,3,72*
CCCCNC(=O)c1cc2c(=O)n3cccc(C)c3nc2n(CCN2CCOCC2)c1=N,-16,.,.
CCOc1ccc(C2C(C#N)=C(N)SC(N)=C2C#N)cc1OC,69*,-2,5
C/C=C\C(=O)Nc1cccc(C2=NOC3(C2)C[C@@H](C(N)=O)N(C(=O)c2ccc(OC)cc2)C3)c1 (stereo partly specified),.,7,.
O=C(CSc1nnc(-c2ccco2)c(-c2ccco2)n1)Nc1ccccc1,87*,9,37
CCOC(=O)[C@@H]1[C@H]2COc3ccccc3[C@@H]2N2C(=O)N(c3ccc(F)cc3)C(=O)[C@]12C,.,-14,.
COc1ccc(-n2ncc3c(N4CCCCC4)ncnc32)cc1,-12,-7,.
